# Reference: ChEMBL document CHEMBL3988442, “University of Dundee, Small-Polar-MMV Screening Library” (2021)
# For some of these results: Potency and affinity values are given separately.
# How the values were obtained:
# Design in all cases: scale not given: direction of the effect not stated beside the values
# [1] = molecular target: Protein translocase subunit SecA (Escherichia coli (strain K12)) (UniProt P10408); assay: Assay to Identify E. coli SecA ATPase Inhibitors; assay type: functional; settings: 30 µM
# Chain of Protein translocase subunit SecA (Escherichia coli (strain K12)) (P10408 whole entry): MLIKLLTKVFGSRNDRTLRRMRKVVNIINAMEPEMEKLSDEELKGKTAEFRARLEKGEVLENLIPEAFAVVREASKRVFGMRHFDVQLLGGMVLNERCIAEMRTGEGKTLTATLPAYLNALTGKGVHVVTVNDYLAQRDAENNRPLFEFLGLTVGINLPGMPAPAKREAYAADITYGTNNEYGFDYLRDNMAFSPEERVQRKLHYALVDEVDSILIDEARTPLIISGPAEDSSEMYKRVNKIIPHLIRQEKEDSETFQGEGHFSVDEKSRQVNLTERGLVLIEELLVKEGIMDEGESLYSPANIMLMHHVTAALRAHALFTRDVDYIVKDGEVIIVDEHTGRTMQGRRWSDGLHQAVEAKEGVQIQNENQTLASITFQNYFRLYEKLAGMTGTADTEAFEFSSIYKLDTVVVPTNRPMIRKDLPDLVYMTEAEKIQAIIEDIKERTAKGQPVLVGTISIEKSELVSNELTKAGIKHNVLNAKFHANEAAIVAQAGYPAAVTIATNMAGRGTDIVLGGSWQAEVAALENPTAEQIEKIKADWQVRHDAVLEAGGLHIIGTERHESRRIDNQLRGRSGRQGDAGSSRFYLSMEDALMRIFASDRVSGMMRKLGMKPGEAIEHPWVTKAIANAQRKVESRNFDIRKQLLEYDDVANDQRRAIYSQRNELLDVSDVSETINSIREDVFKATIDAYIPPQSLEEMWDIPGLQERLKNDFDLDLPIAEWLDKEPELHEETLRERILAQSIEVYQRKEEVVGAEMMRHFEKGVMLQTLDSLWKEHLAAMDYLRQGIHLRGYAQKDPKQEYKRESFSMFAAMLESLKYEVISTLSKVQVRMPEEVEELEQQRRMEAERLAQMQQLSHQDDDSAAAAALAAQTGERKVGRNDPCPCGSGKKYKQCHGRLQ
# [2] = molecular target: T1, Ubiquitin-activating enzyme e1, putative (Leishmania donovani (strain BPK282A1)) (UniProt E9BSI1); assay: Leishmania donovani Ubiquitin Activating Enzyme (LdE1); assay type: functional; settings: 30 µM
# T1 sequence (whole entry): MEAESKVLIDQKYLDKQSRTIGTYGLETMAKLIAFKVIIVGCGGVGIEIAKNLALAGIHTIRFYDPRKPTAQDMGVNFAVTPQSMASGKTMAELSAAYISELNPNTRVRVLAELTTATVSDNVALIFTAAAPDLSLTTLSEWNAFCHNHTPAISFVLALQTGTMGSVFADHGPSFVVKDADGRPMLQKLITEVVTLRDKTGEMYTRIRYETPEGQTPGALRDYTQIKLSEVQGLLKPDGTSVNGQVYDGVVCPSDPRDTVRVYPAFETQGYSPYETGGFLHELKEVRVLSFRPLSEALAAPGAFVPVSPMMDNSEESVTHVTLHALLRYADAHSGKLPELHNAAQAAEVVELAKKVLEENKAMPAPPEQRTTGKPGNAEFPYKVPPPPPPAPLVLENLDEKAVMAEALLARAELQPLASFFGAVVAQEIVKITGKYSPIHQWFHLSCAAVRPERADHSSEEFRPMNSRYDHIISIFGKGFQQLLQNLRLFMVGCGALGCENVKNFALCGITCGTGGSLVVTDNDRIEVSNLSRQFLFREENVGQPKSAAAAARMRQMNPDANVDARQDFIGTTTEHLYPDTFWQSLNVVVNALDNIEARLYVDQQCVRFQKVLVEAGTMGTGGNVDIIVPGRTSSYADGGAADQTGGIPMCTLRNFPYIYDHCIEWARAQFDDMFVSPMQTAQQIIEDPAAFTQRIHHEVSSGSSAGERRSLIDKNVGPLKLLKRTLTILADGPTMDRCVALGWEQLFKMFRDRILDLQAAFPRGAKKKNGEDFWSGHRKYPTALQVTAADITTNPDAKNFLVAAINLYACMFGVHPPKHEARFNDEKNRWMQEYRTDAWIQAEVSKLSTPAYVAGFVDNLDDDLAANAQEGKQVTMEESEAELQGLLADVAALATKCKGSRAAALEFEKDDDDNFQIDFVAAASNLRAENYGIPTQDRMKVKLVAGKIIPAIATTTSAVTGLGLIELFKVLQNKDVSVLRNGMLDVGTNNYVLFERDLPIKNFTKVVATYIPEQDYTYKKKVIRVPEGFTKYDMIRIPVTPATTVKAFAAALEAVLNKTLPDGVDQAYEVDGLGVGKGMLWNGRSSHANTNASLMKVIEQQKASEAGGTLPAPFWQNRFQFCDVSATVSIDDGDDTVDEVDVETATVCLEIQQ
# [3] = molecular target: AMP-activated protein kinase, AMPK (Homo sapiens) (UniProt P54646+O43741+P54619+Q9UGJ0+Q9Y478+Q13131+Q9UGI9); assay: AMP-dependent Kinase enzyme assay. An in vitro enzyme assay that detects ADP turnover that is directly proportional to AMPK activity. This uses naive AMPK that is activated during the assay with MK-8722; assay type: functional; settings: 30 µM
# [4] = molecular target: Sialic acid-binding Ig-like lectin 9 (Homo sapiens) (UniProt Q9Y336); assay: Hs-Siglec9 ALPHAscreen SOP 20170721; settings: 10 µM
# Chain of Sialic acid-binding Ig-like lectin 9 (Homo sapiens) (Q9Y336 whole entry): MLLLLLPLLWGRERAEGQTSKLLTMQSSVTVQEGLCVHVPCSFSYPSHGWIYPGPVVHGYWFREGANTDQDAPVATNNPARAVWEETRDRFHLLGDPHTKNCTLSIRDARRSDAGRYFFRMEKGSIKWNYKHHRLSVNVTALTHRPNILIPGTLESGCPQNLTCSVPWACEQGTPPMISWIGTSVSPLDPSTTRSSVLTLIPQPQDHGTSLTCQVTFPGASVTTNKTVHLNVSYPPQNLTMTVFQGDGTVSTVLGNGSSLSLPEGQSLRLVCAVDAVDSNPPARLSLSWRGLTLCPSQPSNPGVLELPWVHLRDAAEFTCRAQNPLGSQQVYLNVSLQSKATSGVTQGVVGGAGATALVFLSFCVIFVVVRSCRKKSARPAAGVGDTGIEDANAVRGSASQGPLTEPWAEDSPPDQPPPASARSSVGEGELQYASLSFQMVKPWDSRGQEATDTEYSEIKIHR
# Trypanosoma cruzi = assay: Trypanosoma cruzi phosphomannomutase and mannose-1-phosphate guanylyltransferase assay; assay type: functional; settings: 10 µM
# [5] = molecular target: T2, Arginase-2, mitochondrial (Homo sapiens) (UniProt P78540); assay: in vitro enzyme assay to detect the production of urea directly proportional to the activity of Arginase II; assay type: functional; settings: 33.3 µM; also: in the data most compounds retested in dose-response had high values
# T2 sequence (whole entry): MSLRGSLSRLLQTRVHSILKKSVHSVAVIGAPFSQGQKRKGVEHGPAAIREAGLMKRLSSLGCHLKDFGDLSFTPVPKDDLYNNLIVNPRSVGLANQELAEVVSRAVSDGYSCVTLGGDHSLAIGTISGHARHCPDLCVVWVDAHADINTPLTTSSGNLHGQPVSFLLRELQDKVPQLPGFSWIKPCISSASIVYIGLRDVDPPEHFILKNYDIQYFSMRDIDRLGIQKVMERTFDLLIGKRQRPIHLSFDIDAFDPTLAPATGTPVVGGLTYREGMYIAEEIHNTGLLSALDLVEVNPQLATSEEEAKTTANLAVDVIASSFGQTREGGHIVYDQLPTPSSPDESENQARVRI
# [6] = molecular target: T3, Proteasome subunit beta (Trypanosoma cruzi) (UniProt O96673); assay: Trypanosoma cruzi proteasome chymotrypsin-like activity (TcProtChymo) assay.; also: in the data most compounds retested in dose-response had high values; assay type: functional; settings: 9.37 µM
# T3 sequence (whole entry): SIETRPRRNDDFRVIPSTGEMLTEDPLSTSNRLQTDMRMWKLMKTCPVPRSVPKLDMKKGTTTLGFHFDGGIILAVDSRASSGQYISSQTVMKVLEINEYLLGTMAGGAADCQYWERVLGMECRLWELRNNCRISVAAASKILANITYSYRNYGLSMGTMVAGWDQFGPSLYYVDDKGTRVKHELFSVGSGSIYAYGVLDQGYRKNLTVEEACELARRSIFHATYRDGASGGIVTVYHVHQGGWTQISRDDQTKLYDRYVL
# Homo sapiens = species on record: Homo sapiens; assay: To identify inhibition of the IFN signalling (Jak-Stat) pathway via expression of an eGFP reporter gene under the control of an IFN-stimulated response element (ISRE) containing MxA promoter.; assay type: functional; settings: 30 µM
# [7] = molecular target: T4, Tyrosyl-tRNA synthetase, putative (Trypanosoma cruzi (strain CL Brener)) (UniProt Q4DSP6); assay: Trypanosoma cruzi tyrosyl tRNA synthetase (TcYRS) _High Tyrosine SOP; assay type: functional; settings: 30 µM; also: in the data most compounds retested in dose-response had high values
# T4 sequence (whole entry): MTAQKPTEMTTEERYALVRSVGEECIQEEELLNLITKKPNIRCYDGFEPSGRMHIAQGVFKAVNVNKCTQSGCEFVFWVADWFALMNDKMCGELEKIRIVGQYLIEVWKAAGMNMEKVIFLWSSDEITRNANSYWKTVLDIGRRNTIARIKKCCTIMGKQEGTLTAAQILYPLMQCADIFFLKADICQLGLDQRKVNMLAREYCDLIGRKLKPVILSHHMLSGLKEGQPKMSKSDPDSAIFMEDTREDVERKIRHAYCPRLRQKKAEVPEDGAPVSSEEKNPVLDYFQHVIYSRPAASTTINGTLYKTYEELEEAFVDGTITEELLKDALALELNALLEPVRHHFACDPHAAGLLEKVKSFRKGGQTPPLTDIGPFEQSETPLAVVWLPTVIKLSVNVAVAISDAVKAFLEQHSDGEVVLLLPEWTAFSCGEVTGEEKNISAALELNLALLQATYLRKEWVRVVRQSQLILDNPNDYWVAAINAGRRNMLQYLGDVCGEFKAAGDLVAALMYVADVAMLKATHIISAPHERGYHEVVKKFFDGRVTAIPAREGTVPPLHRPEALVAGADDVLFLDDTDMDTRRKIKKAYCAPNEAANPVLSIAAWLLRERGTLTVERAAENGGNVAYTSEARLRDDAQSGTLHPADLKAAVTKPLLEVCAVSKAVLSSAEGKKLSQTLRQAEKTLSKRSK
# [8] = molecular target: T4, Tyrosyl-tRNA synthetase, putative (Trypanosoma cruzi (strain CL Brener)); assay: Trypanosoma cruzi tyrosyl tRNA synthetase (TcYRS) SOP; assay type: functional; settings: 30 µM
# [9] = molecular target: Chromo domain-containing protein 1 (Saccharomyces cerevisiae (strain ATCC 204508 / S288c) (Baker's yeast)) (UniProt P32657); assay: ScCHD-1 Enzyme Inhibition Assay; assay type: functional; settings: 30 µM; also: in the data most compounds retested in dose-response had high values
# Chain of Chromo domain-containing protein 1 (Saccharomyces cerevisiae (strain ATCC 204508 / S288c) (Baker's yeast)) (P32657 whole entry, the tested form may be a part): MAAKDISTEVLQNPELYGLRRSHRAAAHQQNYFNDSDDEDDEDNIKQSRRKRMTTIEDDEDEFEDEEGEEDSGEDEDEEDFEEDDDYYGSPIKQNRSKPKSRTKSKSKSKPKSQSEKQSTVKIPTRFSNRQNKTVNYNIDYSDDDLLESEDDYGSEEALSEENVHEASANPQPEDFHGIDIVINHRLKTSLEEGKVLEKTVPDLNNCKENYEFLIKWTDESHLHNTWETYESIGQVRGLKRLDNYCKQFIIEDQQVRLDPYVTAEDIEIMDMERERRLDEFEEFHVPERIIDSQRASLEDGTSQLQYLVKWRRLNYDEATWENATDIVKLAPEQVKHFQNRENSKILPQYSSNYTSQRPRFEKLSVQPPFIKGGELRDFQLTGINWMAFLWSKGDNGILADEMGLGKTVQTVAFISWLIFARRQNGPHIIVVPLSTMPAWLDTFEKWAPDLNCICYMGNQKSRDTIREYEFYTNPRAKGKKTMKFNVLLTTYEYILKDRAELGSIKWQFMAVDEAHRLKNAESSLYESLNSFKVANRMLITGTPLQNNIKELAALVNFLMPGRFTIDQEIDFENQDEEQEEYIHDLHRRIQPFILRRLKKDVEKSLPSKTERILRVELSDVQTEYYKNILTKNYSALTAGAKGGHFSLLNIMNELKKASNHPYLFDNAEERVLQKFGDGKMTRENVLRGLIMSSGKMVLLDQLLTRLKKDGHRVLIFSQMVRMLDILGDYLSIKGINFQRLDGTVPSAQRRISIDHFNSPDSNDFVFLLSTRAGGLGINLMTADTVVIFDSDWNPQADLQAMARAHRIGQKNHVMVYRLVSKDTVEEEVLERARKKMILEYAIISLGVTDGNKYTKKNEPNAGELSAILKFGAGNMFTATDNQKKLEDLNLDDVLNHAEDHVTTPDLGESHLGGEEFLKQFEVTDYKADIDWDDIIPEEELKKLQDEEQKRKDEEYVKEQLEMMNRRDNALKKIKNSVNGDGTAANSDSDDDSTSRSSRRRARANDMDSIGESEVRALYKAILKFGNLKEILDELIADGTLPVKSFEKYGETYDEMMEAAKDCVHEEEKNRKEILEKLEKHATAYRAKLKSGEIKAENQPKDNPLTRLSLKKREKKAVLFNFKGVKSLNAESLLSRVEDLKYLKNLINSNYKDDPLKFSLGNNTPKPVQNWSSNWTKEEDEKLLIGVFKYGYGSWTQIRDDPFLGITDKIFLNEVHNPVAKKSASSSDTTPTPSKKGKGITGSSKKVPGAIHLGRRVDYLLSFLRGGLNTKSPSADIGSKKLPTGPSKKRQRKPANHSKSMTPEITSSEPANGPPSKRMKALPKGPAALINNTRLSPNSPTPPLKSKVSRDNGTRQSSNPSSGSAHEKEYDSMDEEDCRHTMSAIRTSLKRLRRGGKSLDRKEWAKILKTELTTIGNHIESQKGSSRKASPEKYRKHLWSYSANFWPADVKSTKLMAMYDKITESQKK
Compound,Percent Effect [1] [%],Percent Effect [2] [%],Percent Effect [3] [%],Percent Effect [4] [%],Percent Effect (Trypanosoma cruzi) [%],Percent Effect [5] [%],Percent Effect [6] [%],Percent Effect (Homo sapiens) [%],Percent Effect [7] [%],Percent Effect [8] [%],Percent Effect [9] [%]
Cc1cc(S(=O)(=O)NCc2cccc(C(=O)N3CCCC3)c2)c(C)s1,-4.9,13,-3.16,-6.78,4.21,-1.9,10.1,15.2,5.71,21.2,-17.7
O=C([C@@H]1C[C@H]2[C@H](CCN2Cc2nccs2)O1)N1CCOCC1,-0.787,8.11,1.14,-3.79,-2.15,0.833,19,11.3,10.9,13.4,8.93
Cc1nc(N2CCCC2)nc2c1CCN(C(=O)CC1CC1)CC2,-4.09,20,-2.46,4.72,2.75,-7.22,16.1,9.15,-2.12,10.3,-11
CCOc1ccc(-n2nnc(C(=O)O)c2-c2ccccn2)cc1,-1.24,7.89,4.82,-2.3,0.487,0,29.2,5.63,3.19,13,-4.17
CC(C)(CNC(=O)OC(C)(C)C)NC(=O)C1CC(=O)N(C2CC2)C1 (stereo unspecified),-7.68,-2.7,-1.58,-8.17,-8.11,-1.24,7.3,20.6,-2.15,3.7,-4.06
CC(C)(C(=O)NCC(N)=O)c1ccccc1F,-2.75,-1.39,-0.917,-6.27,-3.98,-17.7,6.67,-3.33,2.1,0,-1.29
CCc1nnc2n1CCN(CC(=O)Nc1sccc1C#N)C2,-4.04,10.5,-7.74,-3.22,-8.68,5.4,12.6,-5.63,5.42,6.17,-3.17
CCN(CC)CCNC(=O)c1nn(CC)cc1Cl,0.115,20,-10.1,-7.51,2.55,-10.7,9.43,29.3,5.29,10.3,-9.1
COc1ccc(CCN2CCC(N3CCN(C)C3=O)CC2)cc1,-6.17,13,0.0857,0.317,-1.87,-4.98,8.45,4.3,4.85,12.2,-7.97
CCn1ccnc1CN1CCN(CCC(=O)NC(C)(C)C)CC1C (stereo unspecified),-2.88,8.11,-0.327,5.56,3.71,10,5.16,5.99,10.9,15.8,-3.56
COCCN1C[C@@H]2CCCO[C@@H]2[C@H](N(C)Cc2ccco2)C1,-2.66,10.7,1.93,-6.59,2.56,50.6,11,16.7,7.45,16.7,-2.07
